Results on 40 molecules are retold here after PubChem BioAssay.

SMILES strings stand for the structures. A number with no mark means an inactive call. Active and inactive are the calls of the source. No stated cut-off is given here; in the data, active means inhibition above about 33%; inactive means the rest.

The assay can be described thus: compounds suppressing VP16-driven luciferase signal – cell-based, luminescence, high throughput, counter-screen for LRH-1 inverse agonist project (AID 651615). The following applies: Gal4-VP16 luciferase reporter cells, at 3.6 µM, stronger effect = higher value.
`Cc1ccc(Sc2ccc(NC(=O)CCl)cc2)cc1C`: the inhibition was -14.4%. The figure for `O=C(c1ccccc1Br)N1CCN(c2ccc([N+](=O)[O-])c(N3CCOCC3)c2)CC1` is -4.88%; for `CCc1cc(=O)oc2cc3occ(-c4ccc(OC)c(F)c4)c3cc12` it is 23.1%; for `O=C(C(Cl)c1ccccc1)N1CCOCC1` (stereo not given) it is -10.2%. The figure for `Cc1ccc(NC(=O)CSc2nnc(CCCCCNC(=O)OC(C)(C)C)o2)c(C)c1` is 4.4%. The figure for `O=C(Nc1ccc(N2CCN(C(=O)c3ccco3)CC2)cc1)c1ccc2c(c1)OCO2` is 60.5% (active); for `Cc1ccc(C(=O)N/N=C\c2ccc([N+](=O)[O-])o2)cn1` it is 0.83%; for `C=CC[n+]1c(-c2ccc(Cl)cc2Cl)csc1Nc1c(C)n(C)n(-c2ccccc2)c1=O` it is 27.5%. Regarding `Cc1cc(NCCCCCCCNc2cc(C)nc3cc([N+](=O)[O-])ccc23)c2ccc([N+](=O)[O-])cc2n1`, the inhibition is 39.7% (active). The figure for `C#Cc1cc(N2CCN(C(=O)c3ccoc3)CC2)n2nc(-c3cccc(Cl)c3)cc2n1` is 23.7%; for `CC(=O)N1CCN(c2cc(N3CCCC3)c(F)cc2[N+](=O)[O-])CC1` it is -0.47%; for `COc1ccc(C2=CC(=O)CC(C)(C)C2)cc1OC` it is 11.7%. The figure for `Cc1ccc(NNC(N)=S)cc1Cl` is 1.11%; for `O=C(N/N=C/c1c[nH]c2ccccc12)c1[nH]c2ccc(Br)cc2c1-c1ccccc1` it is 33.6% (active); for `CSCc1c(C(=O)Nc2ccccc2N2CCOCC2)oc2ccccc12` it is 14.2%. The figure for `O=C(NCCCc1ccccc1)c1cc([N+](=O)[O-])ccc1Cl` is -15.8%; for `CCNc1nc(-c2sc(NC(=O)C(C)(C)C)nc2C)c(-n2cc(-c3ccccc3)nn2)s1` it is 35.7% (active). In the case of `COc1cc2c(OC(C)=O)c3c(c(-c4ccc5c(c4)OCO5)c2cc1OC)C(=O)OC3`, the inhibition was 34.7% (active). The figure for `CC1(C)CC2CC(C)(CN2S(=O)(=O)c2ccc(C(=O)Nc3cccc(S(=O)(=O)N4CCOCC4)c3)cc2)C1` (stereo not given) is 56% (active); for `CCOCC(=O)Nc1ccc([N+](=O)[O-])cc1C` it is 4.94%; for `CNC(=O)c1cccc(NC(=O)c2cc(-c3ccccc3)nc3c2cnn3C(C)C)c1` it is -19.8%. Next, `COc1ccc(OCCNC(=O)c2ccccc2OCC(=O)Nc2ccc(NC(C)=O)cc2)cc1`: 0%.

Consider `COc1ccc(C2=CC(=O)OC3(CCCC3)O2)cc1`, for which the inhibition is -0.06%. The figure for `CCCOc1ccc2oc(=O)c3c(c2c1)CCCN3C(=O)CN1CCN(c2ncccn2)CC1` is -7.99%. For `O=C(NC1CCCCC1)c1ccc([N+](=O)[O-])o1`, the inhibition was -17.1%. Next, `Nc1cccc2nc3ccccc3cc12`: 92.2% (active); `Cc1c(NC(=O)c2ccc([N+](=O)[O-])o2)cccc1-c1nc2ncccc2o1`: -13.2%; `CCN(CC)S(=O)(=O)c1cc(NC(=O)CCCOc2ccc(C(C)=O)cc2)ccc1C`: 21.1%. Next, `Nc1ccc(C(=O)NN2C(=O)[C@H](Cl)C2c2ccc(Cl)cc2)cc1` (stereo not given in full): -16.2%; `O=[N+]([O-])c1ccc(N2CCN(S(=O)(=O)c3ccccc3)CC2)cc1NCc1cccnc1`: 14.6%.

As for `Cc1c(C#N)c(O)n(CCO)c(=O)c1N=Nc1ccc2c(c1)COC2=O`, the inhibition was -1%. Next, `COc1cccc(C2c3cc4c(cc3OC(N3CCOCC3)C2C)OCO4)c1O` (stereo not given): 21.4%; `CC(=O)N1CCN(c2ccc(NC(=O)c3cccc([N+](=O)[O-])c3)cc2)CC1`: -19.9%. The figure for `CCC(C)(C)n1nnnc1CN1CCC(O)(c2cccc(C(F)(F)F)c2)CC1` is -2.12%; for `Fc1ccc(Br)cc1SCCc1ccncc1` it is -2.36%.

Turning to `CC(NC(=O)c1ccco1)C(c1cccs1)N1CCN(c2ccccc2F)CC1` (stereo not given), the inhibition was 13%. Next, `Cc1ccn2c(=O)nc(SCC(=O)Nc3ccc4c(c3)OCCO4)nc2c1`: -15.9%; `Cn1c(=O)n(C)c2cc(NC(=O)CSc3nnc(-c4ccccc4O)n3-c3ccccc3)ccc21`: -42.1%; `Cc1ccc(NC(=O)COC(=O)C(NS(=O)(=O)c2ccc(Cl)cc2)C(C)O)c(Br)c1` (stereo not given): -12.9%. In the case of `Cc1ccc(OCc2nnc(SCC(=O)Nc3ccc4c(c3)OCCO4)n2Cc2ccco2)cc1`, the inhibition is 1.35%.
